Hit rate of the full screen: of about 13,000 compounds, about 3,200 (25%) showed an effect of 50% or more. The list shows a part of the results.
System: P. falciparum stage V gametocytes
Design: BacTiter-Glo ATP luminescence viability of purified stage V gametocytes in 384-well plates, per cent inhibition versus DMSO
Settings: 48 h, 5 µM; inhibitor

Row | Compound | % Inhibition [%]
1 | CCCc1cc(=O)oc2cc(OC)c(C(=O)CC(C)C)c(OC)c12 [TCMDC-138262] | -48.84
2 | CC(C)Oc1ccc(N2CCN(CCCCNC(=O)c3ccc(NC(=O)c4ccc(Cl)cc4)cc3)CC2)c(OC(C)C)c1 [TCMDC-138245] | -2.12
3 | OC(CNCc1ccccc1OCc1ccccc1)c1cc(Br)cs1 (stereo not shown) [TCMDC-140398] | 22.96
4 | O=S(=O)(Nc1cccc(CCN2CCC(N3CCCCC3)CC2)c1)c1ccc2c(c1)OCCO2 [TCMDC-134067] | 55.86
5 | COc1ccc(CCNCCCCCCNCCc2cccc([N+](=O)[O-])c2)cc1OC [TCMDC-131262] | 82.84
6 | CCN(CC)CCOC(=O)c1ccc(NC(=O)c2cc(-c3ccc(C)cc3)nc3ccccc23)cc1 [TCMDC-124019] | 1.245
7 | CN1CCN(CCCN(Cc2csc(-c3ccc(CNCc4ccccc4)cc3)n2)C(=O)c2cc(F)cc(F)c2)CC1 [TCMDC-141812] | 50.04
8 | COc1cc(NC(=O)c2c(-c3c(Cl)cccc3Cl)noc2C)c(OC)cc1Cl [TCMDC-125477] | -41.77
9 | Nc1ncc(-c2cn[nH]c2)cc1-c1nc2ncc(Cl)cc2[nH]1 [TCMDC-133562] | -10.74
10 | CN1CCN(c2ccnc3ccc(NC(=O)Nc4ccc(Cl)cc4)cc23)CC1 [TCMDC-139322] | 28.3
11 | CN(C)CC(=O)Nc1ccc(Nc2nccc(NCC(O)c3ccccc3)n2)cc1 (stereo not shown) [TCMDC-136466] | -80.24
12 | CCN(CC)C(=O)c1cccc(C=Cc2ccc(-c3c(C)[nH]c(C)c(Cl)c3=O)cc2)c1 [TCMDC-135819] | 53.1
13 | O=C(NC(Nc1ccc([N+](=O)[O-])cc1)C(Cl)(Cl)Cl)c1cccc(Cl)c1 (stereo not drawn) [TCMDC-124129] | 26.63
14 | O=C(Nc1cccc(CCNCc2ccccc2)c1)Nc1cccc2ccccc12 [TCMDC-141912] | -6.517
15 | Cc1nc2ccc(F)cc2n1C1CCN(C(=O)Cc2ccc(F)c(F)c2)CC1 [TCMDC-124794] | 73.02
16 | N#Cc1ccc(-c2ccc(C(=O)Nc3ccc4c(c3)CCN(C3CCC3)CC4)nc2)cc1 [TCMDC-136032] | 15.17
17 | CN(C)CCCN1CCN(Cc2ccc(-c3ccc(-c4nc5ccccc5[nH]4)s3)cc2)CC1 [TCMDC-136769] | 73.2
18 | COc1ccccc1NC(=O)Nc1cccc(-c2ccc(-c3nc4ccc(C(F)(F)F)cc4[nH]3)cc2)c1 [TCMDC-133203] | -14.42
19 | CC(=O)Oc1ccc(C(=O)Oc2ccccc2C#CC#N)cc1OC(C)=O [TCMDC-138111] | 22.32
20 | O=C(/C=C/c1ccc(Cl)c(Cl)c1)NCCCCCN1CCC(NC(=O)Nc2ccc(Br)cc2)CC1 [TCMDC-135728] | 5.216
21 | CCCC(=O)Nc1ccc(OCCCCN(Cc2ccccc2C(F)(F)F)c2ccc(C(F)(F)F)c(C#N)c2)cc1 [TCMDC-133359] | 32.41
22 | NC(=O)c1cccc(CN2Cc3ccccc3OC3(CCN(Cc4c[nH]c5cnccc45)CC3)C2)c1 [TCMDC-133382] | -16.29

Reference: PMC4552634, “A New Set of Chemical Starting Points with Plasmodium falciparum Transmission-Blocking Potential for Antimalarial Drug Discovery” (PLoS ONE, 2015)
